Most compounds without a hit are left out; they make up all but 2.6% or so of the library.
PAFAH1B3 inh = blocks human PAF acetylhydrolase 1B catalytic subunit 3. 0.28% of 340,000 active. recombinant PAFAH1B3, FP-rhodamine probe, fluorescence polarization. Q15102. inhibition, % at 3.39 µM;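 active = inhibition above the screen-wide average of all tested compounds plus 3 SD, cut at about 25% in these data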;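 also: 0% = enzyme with DMSO only and 100% = wells lacking PAFAH1B3 protein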
PAFAH2 FP inh = inhibitors of human PAFAH2; Q99487; recombinant PAFAH2, FP-rhodamine activity probe, fluorescence polarization; inhibition, % at 3.39 µM; 0.99% of 340,000 active; AID 492956;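 active = inhibition above the mean over all tested compounds plus 3 SD, cut at about 30% in these data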;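 also: inhibitors block probe labeling of enzyme so polarization drops; 0% = enzyme with DMSO and 100% = wells lacking PAFAH2 protein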
PAFAH1B2 FP inh = inhibitors of human PAFAH1B2; recombinant PAFAH1B2, FP-rhodamine activity probe, fluorescence polarization; inhibition, % at 3.39 µM; 1.2% of 340,000 active;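 active = inhibition above the mean of all tested compounds plus 3 SD, cut at about 24% in these data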;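 also: 0% = enzyme with DMSO and 100% = wells lacking PAFAH1B2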
PKA-R1A activ = activates the PKA-R1A holoenzyme complex. 0.083% of 340,000 active. PKA-R1A dissociation, Cy5-IP20 fluorescence polarization; scaled: DMSO 0%, 113 µM cGMP 100%. P00514+P68181. AID 504707. activation, % at 11.4 µM;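 active = percent activation above the mean of all tested compounds plus 3 SD, cut at about 19% in these data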;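 also: higher means more PKAc released from R1A so a rise in polarization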
PKA-R2B act = PKA-R2B complex activation; P22694+P31323; PKA-R2B holoenzyme dissociation, Cy5-IP20 fluorescence polarization; R2B truncated from residue 108, S112A mutant; 0% DMSO only, 100% 113 µM cGMP; activation, % at 11.4 µM; 0.079% of 340,000 active;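 active = activation above a cutoff set at the mean over all compounds plus 3 SD, cut at about 18% in these data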;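 also: higher means more holoenzyme dissociation and a rise in polarization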
Target sequence (P31323 whole entry, looked up, other chains not shown, the tested form may be a part): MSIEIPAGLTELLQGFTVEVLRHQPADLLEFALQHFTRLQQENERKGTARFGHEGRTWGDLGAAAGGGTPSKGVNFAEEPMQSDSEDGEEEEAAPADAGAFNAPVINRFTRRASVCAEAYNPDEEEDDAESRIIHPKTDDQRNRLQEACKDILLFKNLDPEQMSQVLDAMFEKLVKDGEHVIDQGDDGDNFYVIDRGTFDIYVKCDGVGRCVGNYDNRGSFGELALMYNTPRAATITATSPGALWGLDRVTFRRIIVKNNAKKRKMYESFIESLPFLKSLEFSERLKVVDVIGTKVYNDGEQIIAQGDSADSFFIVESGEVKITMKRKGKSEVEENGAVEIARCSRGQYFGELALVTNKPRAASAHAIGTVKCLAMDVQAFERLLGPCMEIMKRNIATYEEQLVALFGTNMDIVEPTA
pPAFAH FP inh = inhibitors of human plasma PAF acetylhydrolase (pPAFAH); Q13093; recombinant pPAFAH, FP-rhodamine probe fluorescence polarization; inhibition, % at 3.39 µM; 1.5% of 330,000 active; AID 463082;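 active = inhibition above the mean inhibition across the screen plus 3 SD, cut at about 25% in these data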;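 also: inhibitors block binding of the rhodamine activity-based probe so polarization drops; 0% = enzyme with DMSO and 100% = wells lacking pPAFAH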
PAFAH2 confirm = confirmation of human PAFAH2 inhibitors; shares compounds with PAFAH2 FP inh; recombinant PAFAH2, FP-rhodamine activity probe, fluorescence polarization; inhibition, % at 3.39 µM; 65% of 2,300 active;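 active = mean inhibition over three repeats above a set limit taken from the earlier primary screen, cut at about 30% in these data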;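 also: inhibitor blocks binding of rhodamine activity probe so polarization falls; 0% = enzyme with DMSO and 100% = wells lacking PAFAH2 protein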
An asterisk follows results filed as active; · = no result given.

SMILES	PAFAH1B3 inh	PAFAH2 FP inh	PAFAH1B2 FP inh	PKA-R1A activ	PKA-R2B act	pPAFAH FP inh	PAFAH2 confirm
Cc1nc(C)c(C(=O)OCC(=O)Nc2ccccc2SCC#N)s1	-6	43*	1	1	-1	6	33*
C/C(=N/OC(=O)CC(C)C)c1cc(-c2ccc(Cl)cc2)no1	9	57*	0	0	-10	8	45*
COc1ccc(NC(=O)COC(=O)c2ccccc2SCC(=O)N2CCCC2)cc1	1	61*	0	2	4	6	62*
COc1ccc(S(=O)(=O)N2CCOCC2)cc1NC(=O)COC(=O)c1ccc([N+](=O)[O-])s1	24	40*	15	-3	-5	11	40*
COc1ccc(CN(C)C(=O)c2ccc(NS(=O)(=O)c3ccc(F)cc3)cc2)c(OC)c1OC	1	2	1	1	-5	5	·
Cc1ccc2nc(-c3ccc(Br)o3)oc(=O)c2c1	7	66*	-4	1	-7	3	66*
COC(=O)C1=C(C(=O)OC)[C@@H]2N(Cc3ccccc3)c3ccccc3[C@@]23C[C@@H](C(=O)OC)N(C(=O)C2CCC2)C3=N1	·	·	·	·	·	2	·
O=C(COC(=O)CC1CCCC1)Nc1ccc(Cl)cc1	-2	80*	1	-4	-13	·	74*
Cc1ccc(S(=O)(=O)N2CCOCC2)cc1NC(=O)COC(=O)c1cncc(Br)c1	12	6	-2	-6	3	4	·
CN(C)c1cccc(C(=O)Nc2cccc(S(=O)(=O)NC3=NCCC3)c2)c1	5	4	6	0	-3	7	·
CCOc1ccc(NC(=O)COC(=O)CC2CCCCC2)cc1	-3	45*	3	-8	-13	16	41*
C=C(C)c1nc2cc(OC)c(OC)cc2c(=O)o1	18	11	5	-2	-1	0	·
O=C(CCn1c(=O)oc2ccc(Cl)cc21)N1CCN(Cc2ccccc2)CC1	6	4	7	0	3	3	·
Oc1oc(-c2ccccc2)nc1C=NCc1ccccc1	11	45*	4	-6	-3	18	37*
COCC1CCN(C(=O)C2CCC(=O)N(Cc3ccc(Cl)cc3)C2)CC1 (configuration not stated)	3	1	-1	6	-2	-2	·
Cc1ccc(N=C2NC(=O)S/C2=C\c2ccco2)cc1	1	0	4	8	2	14	·
Cc1ccc2[nH]c(O)c(N=Nc3nc4ccccc4s3)c2c1	-2	55*	5	2	0	0	36*
O=C(COC(=O)c1cccnc1Nc1ccccc1F)NC1CC1	8	-1	4	8	1	1	·
CCOC(=O)C1=C(c2ccccc2)NC(SCC(=O)Nc2ccc(C)cc2)=C(C#N)C1c1ccco1 (configuration not stated)	8	-54	0	-3	3	-21	·
NC(=O)C1CCN(C(=O)c2ccc(NS(=O)(=O)/C=C/c3ccccc3)cc2)CC1	·	·	·	4	1	·	·
Cc1ccc(C(=O)OCC(=O)c2ccc(S(=O)(=O)N3CCCCC3)cc2)o1	5	2	3	10	-8	2	·
O=C(NC(=S)NNC(=O)c1ccccc1O)c1ccco1	8	53*	8	-7	-2	9	42*
Cc1ccccc1NC(=O)COC(=O)CC1CCCC1	-1	43*	4	-5	-12	·	29
COc1ccc(-n2c(C)cc(/C=C3\C(=N)N4N=C(CC(=O)N5CCOCC5)SC4=NC3=O)c2C)c(OC)c1	2	7	4	-6	0	8	·
Cc1ccc(C(=O)OCC(=O)NCc2ccc(Cl)cc2)s1	·	·	·	7	10	·	·
CN(C)S(=O)(=O)c1ccc(Cl)c(NC(=O)COC(=O)/C=C/c2ccco2)c1	1	46*	0	-15	-4	2	47*
O=C(c1ccc(F)cc1)N1CCC(C(=O)N2CCN(S(=O)(=O)c3cccc(Cl)c3)CC2)CC1	4	1	3	-7	-5	4	·

Compound activity deposited in PubChem BioAssay by The Scripps Research Institute Molecular Screening Center.
